Sampled rows, rich in hits. Any-hit rate of the full collection: about 10%.
KB-3-1 tox – KB-3-1 parental cell cytotoxicity. KB-3-1 viability, CellTiter-Glo ATP luminescence, 72 h. Potency, µM (highest dose often 46.1 µM), actives largely listed as cytotoxic. hit rate 1.4% among 400,000. AID 1347075; also: nearly all actives have a fitted effect of over 60% in size
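Cytotoxicity in the drug-sensitive parental line KB-3-1 was scored as loss of CellTiter-Glo luminescence following 72 h incubation with compound. Values come from curve fitting of normalized concentration-response data.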
KB-V1 MDR tox – KB-V1 MDR subline cytotoxicity | hit rate 3.4% among 400,000 | KB-V1 MDR cells viability, CellTiter-Glo, 72 h | Potency, µM (titrated, usually from 46.1 µM), usual class: cytotoxic; also: nearly all actives have a fitted effect of over 60% in size
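Readout: CellTiter-Glo luminescence, 10 min after addition. Cells: KB-V1 MDR subline, 72 h at 37 degrees C with compound. Analysis: corrected, normalized data fitted to concentration-effect curves.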
VP16 counter – inhibits Gal4-VP16 luciferase reporter, ROR gamma counter-screen; Drosophila S2 Gal4-VP16 UAS-luciferase, luminescence, 20 h; Potency, µM (highest dose often 53.6 µM), actives largely listed as inhibitors; hit rate 3.5% among 310,000;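 also: Gal4-VP16 expression switched on by copper sulfate through the metallothionein promoter; nearly all actives have a fitted effect of over 50% in size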
RORgamma inh – ROR gamma (mouse) transcription inhibition | P51450 | Drosophila S2 Gal4-RORgamma UAS-luciferase reporter, 20 h | Potency, µM (titrated, usually from 53.6 µM), hits mostly inhibitors | hit rate 5.4% among 310,000 | AID 2551; also: nearly all actives have a fitted effect of over 60% in size
Target sequence (P51450 whole entry, looked up, the tested form may be a part): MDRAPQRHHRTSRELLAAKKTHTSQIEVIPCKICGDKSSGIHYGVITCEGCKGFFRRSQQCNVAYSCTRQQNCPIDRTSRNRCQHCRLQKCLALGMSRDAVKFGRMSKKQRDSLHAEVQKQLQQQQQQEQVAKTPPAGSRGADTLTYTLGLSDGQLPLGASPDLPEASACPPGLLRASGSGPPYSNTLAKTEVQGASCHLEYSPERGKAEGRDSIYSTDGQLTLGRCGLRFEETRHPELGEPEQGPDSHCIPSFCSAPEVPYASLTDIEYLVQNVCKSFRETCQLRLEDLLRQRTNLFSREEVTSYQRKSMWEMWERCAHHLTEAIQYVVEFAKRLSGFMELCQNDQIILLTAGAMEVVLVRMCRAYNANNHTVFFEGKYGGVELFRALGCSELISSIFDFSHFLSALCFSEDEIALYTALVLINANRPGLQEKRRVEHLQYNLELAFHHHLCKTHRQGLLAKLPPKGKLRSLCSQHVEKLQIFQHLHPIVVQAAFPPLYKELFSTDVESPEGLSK
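In this cell-based reporter format, copper sulfate (700 uM final) drives Gal4–ROR gamma fusion expression from a metallothionein promoter in Drosophila Schneider cells; compounds preincubated 1 hr, reporter read after 20 hr at ambient temperature.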
SW480 rereplic – inducers of DNA re-replication in SW480 colon cancer cells; Potency, µM (titrated, usually from 46.1 µM), most hits filed as activators; hit rate 1.8% among 340,000; AID 624297; SW480 DNA re-replication, Hoechst DNA content imaging, 48 h; also: nearly all actives have a fitted effect of over 55% in size
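Treated cells incubate 48 hr (37 C, 5% CO2), are stained 40 min with Hoechst, and nuclear fluorescence is enumerated; a rise in nuclei with high DNA signal marks re-replication.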
MCF10A rerep – inducers of DNA re-replication in MCF 10A breast cells | Potency, µM (titrated, usually from 46.1 µM), actives largely listed as activators | MCF 10A DNA re-replication, Hoechst nuclear intensity, 48 h | hit rate 2.9% among 350,000; also: nearly all actives have a fitted effect of over 50% in size
Of the large screens only hits and unclear results are named; the others gave an inactive call; ! = repeats disagree. Calls follow the shape of the dose curve; as a rule, active = well fitted curve in the direction sought with a large enough effect; inconclusive = small, poorly fitted or top-dose-only effect, or another doubt; inactive = no such curve, though single readings can be large; an effect the other way counts as inactive or inconclusive.

CCc1nnc(NC(=O)c2cc(S(=O)(=O)N3CCN(c4ccccc4)CC3)ccc2Cl)s1	none
CCOC(=O)CCCc1ccc(/C(C)=N/NC(N)=S)cc1	KB-3-1 tox inconclusive, KB-V1 MDR tox 8.2µM, VP16 counter inconclusive, RORgamma inh inconclusive
COc1ccc(-c2nc(NC(=O)Cn3cnnn3)sc2C)cc1	RORgamma inh inconclusive, MCF10A rerep 2.1µM
O=C(CC12CC3CC(CC(C3)C1)C2)NC(=S)Nc1ccc(CN2CCOCC2)cc1	VP16 counter 10µM, RORgamma inh 1.58µM, SW480 rereplic inconclusive, MCF10A rerep inconclusive
O=C1OC2C[C@H]1[C@@H]1C(=O)N(Cc3ccccc3)CCC1C2I (some centres not stated)	none (no result: KB-3-1 tox, KB-V1 MDR tox, SW480 rereplic, MCF10A rerep)
CN1C(=S)SC(N(O)C(=O)Nc2ccc(Cl)c(Cl)c2)C1(C)C (configuration not stated)	KB-3-1 tox inconclusive, KB-V1 MDR tox 18µM, RORgamma inh inconclusive, MCF10A rerep inconclusive
O=C(NCC(c1ccco1)N1CCCC1)c1ccc(Cl)c(S(=O)(=O)N2CCc3ccccc32)c1 (configuration not stated)	KB-3-1 tox 2.3µM, KB-V1 MDR tox 1.6µM, SW480 rereplic inconclusive, MCF10A rerep inconclusive (no result: VP16 counter, RORgamma inh)
C=CCn1c(N)cc(=O)nc1SCC(=O)NC(C)c1ccccc1 (configuration not stated)	VP16 counter 18µM
CC(=O)c1c(C)n(CC(=O)NCc2ccc3c(c2)OCO3)c2ccccc12	KB-3-1 tox 16.4µM, KB-V1 MDR tox 2.91µM, VP16 counter inconclusive, SW480 rereplic inconclusive, MCF10A rerep inconclusive
CC(NC(=O)/C=C/c1ccco1)c1nc2ccccc2n1Cc1cccc(Cl)c1 (configuration not stated)	VP16 counter 11.2µM, RORgamma inh inconclusive, MCF10A rerep inconclusive
COC(=O)c1ccccc1S(=O)(=O)Nc1cc(=O)c2ccccc2[nH]1	none (no result: VP16 counter, RORgamma inh, SW480 rereplic, MCF10A rerep)
S=c1[nH]nc(CSCCOc2ccccc2)o1	RORgamma inh inconclusive
Cc1ccc(C)c(N(C)C(=O)C2CCN(S(=O)(=O)c3cccc4nsnc34)CC2)c1	none (no result: VP16 counter, RORgamma inh, SW480 rereplic, MCF10A rerep)
COc1cc(NS(=O)(=O)c2ccc(Br)s2)cc(OC)c1	KB-3-1 tox inconclusive, KB-V1 MDR tox 16µM
Cc1cc(C)cc(N2C(=O)CSC23C(=O)N(CC(=O)NC2CCCCC2)c2ccccc23)c1 (configuration not stated)	KB-3-1 tox inconclusive (no result: VP16 counter, RORgamma inh, SW480 rereplic, MCF10A rerep)
O=S(=O)(c1ccccc1)c1cnc(-c2cccnc2)nc1-c1ccccc1	KB-V1 MDR tox 8.2µM
C=CCn1c(CCCOc2ccc(Cl)cc2Cl)n[nH]c1=S	VP16 counter 5.6µM, RORgamma inh 3.5µM, MCF10A rerep inconclusive
COc1cc(/C=N/NC(=O)c2cccc(NC(=O)c3ccccc3)c2)ccc1O	RORgamma inh inconclusive
COc1ccc(C2C(C(C)=O)=C(O)C(=O)N2c2nccs2)cc1OC (configuration not stated)	none
COc1ccccc1OCCn1cc(/C=C(\C#N)C(=O)NCc2ccco2)c2ccccc21	KB-V1 MDR tox 3.7µM
COc1ccc(NC(=O)CSc2nnc(COc3ccccc3)n2Cc2ccco2)cc1OC	KB-V1 MDR tox inconclusive, VP16 counter 11µM
C=CCn1c(CNS(=O)(=O)c2ccc(Cl)cc2)n[nH]c1=S	none
CC1CCc2c(nc3sc4c(c3c2N)CCCC4)C1 (configuration not stated)	KB-V1 MDR tox inconclusive, VP16 counter inconclusive, RORgamma inh 12.6µM, MCF10A rerep inconclusive
CN(C)S(=O)(=O)c1ccc2c(c1)N(CC(=O)NCc1cccc(Br)c1)C(=O)CS2	none (no result: VP16 counter, RORgamma inh, SW480 rereplic, MCF10A rerep)
COc1cccc(OCCn2cc(/C=N/NC(=O)c3ccncc3)c3ccccc32)c1	KB-3-1 tox inconclusive, KB-V1 MDR tox inconclusive, VP16 counter 10µM, RORgamma inh inconclusive, MCF10A rerep inconclusive
C[C@@H]1CN([C@@H](C)CO)C(=O)CCCn2nncc2CO[C@@H]1CN(C)C(=O)c1ccncc1	none (no result: VP16 counter, RORgamma inh, SW480 rereplic, MCF10A rerep)
Cc1ccc(SC[C@H](Cc2ccccc2)N2CC[C@@H](C(C)(C)C)CCC2=O)cc1	KB-V1 MDR tox inconclusive (no result: VP16 counter, RORgamma inh, SW480 rereplic, MCF10A rerep)
Cn1cccc1CC(=O)NNC(=S)Nc1ccccc1Cl	none
CCOc1ccc(S(=O)(=O)N2CCCCC2)cc1NC(=O)Cc1ccsc1	KB-V1 MDR tox 11.6µM (no result: VP16 counter, RORgamma inh)
COc1cccc(N/C(SCc2ccccc2F)=C(/C#N)C(=O)NCc2cccs2)c1	KB-V1 MDR tox 16.4µM, SW480 rereplic inconclusive, MCF10A rerep inconclusive
COc1ccc(C)cc1NC(=O)CSc1nnc(-c2ccccn2)n1Cc1ccco1	KB-V1 MDR tox 12µM
CCn1c(COc2cccc(C)c2)nc2ccccc21	KB-V1 MDR tox inconclusive, VP16 counter inconclusive, RORgamma inh 10µM
Cc1ccc(NC(=S)NCC(C)C)cc1	VP16 counter 11µM, RORgamma inh 10µM
O=C(Cn1ncc(Cl)c(Cl)c1=O)Nc1ccc2c(c1)OCO2	KB-3-1 tox inconclusive, KB-V1 MDR tox inconclusive, MCF10A rerep 0.73µM (no result: VP16 counter, RORgamma inh)
Cc1ccc(S(=O)(=O)/C(C#N)=C/c2c(N3CC(C)OC(C)C3)nc3ccccn3c2=O)cc1 (configuration not stated)	none
Cc1cccc(OCc2n[nH]c(=S)n2-c2ccccc2)c1	VP16 counter inconclusive, RORgamma inh 2.2µM
CCOC(=O)C1=NN(C(=O)COc2ccccc2)C(O)(c2ccc(Cl)cc2)C1 (configuration not stated)	VP16 counter 11.2µM, RORgamma inh 3.55µM
CCn1c(=O)c(C(=O)NNS(=O)(=O)c2ccc(Cl)cc2)c(O)c2ccccc21	KB-V1 MDR tox 15µM, MCF10A rerep inconclusive
CCOc1ccccc1-c1nc(Cn2c(=O)cc(C)c3c(C)nn(-c4ccccc4)c32)c(C)o1	none (no result: VP16 counter, RORgamma inh, SW480 rereplic, MCF10A rerep)
COc1ccc(C(=O)Nc2ccccn2)cc1	none
Cc1c(CCO)c(=O)n(C)n1C(=O)c1ccc(F)cc1	none
CCCCN1CC(COCc2ccccc2)Oc2cccc(OCCN3C(=O)[C@@H]4[C@H](C3=O)C3C=C[C@H]4C3)c2S1(=O)=O (some centres not stated)	KB-3-1 tox inconclusive, KB-V1 MDR tox 15µM, MCF10A rerep inconclusive (no result: VP16 counter, RORgamma inh)
O=C(Cn1c(C(=O)N2CCN(C3CCCCC3)CC2)cc2sccc21)c1ccccc1	KB-3-1 tox inconclusive, KB-V1 MDR tox 6.5µM
CCOc1ccc2c(c1)c(=O)c(C(=O)c1ccc(C)cc1)cn2Cc1ccccc1OC	KB-V1 MDR tox inconclusive (no result: VP16 counter, RORgamma inh, SW480 rereplic, MCF10A rerep)
COc1ccc(CN2C(=O)CN(S(C)(=O)=O)CC2(C)C(=O)NCc2ccccc2)cc1OC (configuration not stated)	none (no result: VP16 counter, RORgamma inh, SW480 rereplic, MCF10A rerep)
CC(Sc1nc2ccccc2c(=O)n1CC1CCCO1)C(=O)N(C)Cc1ccccc1 (configuration not stated)	KB-3-1 tox inconclusive (no result: VP16 counter, RORgamma inh)
NC(=O)CSc1nnc(-c2ccccn2)n1Cc1ccco1	none

Screening results as filed in PubChem.
